Screening results (PubChem)
Rows were chosen to be rich in hits. Some 10% of all compounds tested hit in one or more screens of this group.
hNpr1 antagonist: human Npr1 receptor antagonism; 76,000 tested, 1.6% active; Potency, µM (doses to about 46.3 µM), without a hit: top-dose activity change, negative = inhibition, hits mostly inhibitors; HEK293 hNpr1 GloSensor cGMP, ANP-stimulated luminescence; calls by dose curve; note: % is set by controls: 0 for no effect and ±100 for the full control effect; nearly all actives have a fitted effect of over 60% in size
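HEK293 cells stably expressing human Npr1 and cGMP GloSensor pGS-40F, loaded 2 h with 2% GloSensor reagent, given compound 30 min at room temperature. Luminescence read before and 20 min after 0.1 nM hNppA.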
HEK cytotox: kills HEK 293 cells; HEK 293 viability, ATP luminescence (CellTiter-Glo), 48-72 h; 94,000 tested, 6.6% active; Potency, µM (highest dose often 115 µM), for inactives: at the highest dose activity change, negative = cytotoxicity, actives largely listed as inhibitors; note: % is set by controls: 0 for no effect and ±100 for the full control effect; nearly all actives have a fitted effect of over 60% in size
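Pintool-delivered compounds were incubated with HEK 293 cells (250 cells/well) at 37 degree Celsius for 48 or 72 hr. ATP-dependent luminescence (CellTiter-Glo) then reported remaining viable cells.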
NIH3T3 tox: cytotoxic compounds in NIH 3T3 cells. Potency, µM (titrated, usually from 96.7 µM), without a hit: at the top dose activity change, negative = cytotoxicity, usual class: inhibitors. NIH 3T3 viability, CellTiter-Glo ATP luminescence, 48-72 h. 94,000 tested, 4.3% active. AID 1345082; note: % is set by controls: 0 for no effect and ±100 for the full control effect; nearly all actives have a fitted effect of over 55% in size
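NIH 3T3 cells at 400 cells/well received 23 nL of compound by pintool and were incubated 48 or 72 h at 37 °C. Viability was read as ATP-coupled CellTiter-Glo luminescence.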
FLuc inh-1: Photinus pyralis luciferase inhibition | P08659 | purified P. pyralis luciferase, luminescence, biochemical | Potency, µM (highest dose often 115 µM), actives largely listed as inhibitors | 76,000 tested, 2.5% active | AID 1347043; note: % is set by controls: 0 for no effect and ±100 for the full control effect; nearly all actives have a fitted effect of over 65% in size
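Luminescence read by CCD imaging after purified firefly luciferase (10nM final) was added to substrate buffer holding 10uM D-luciferin and 10uM ATP, pH 7.5, pre-dosed with compound.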
GPT2 inhibitor: inhibitors of human GPT2 alanine aminotransferase; Recombinant GPT2, coupled pyruvate oxidase/HRP Amplex Red fluorescence; Potency, µM (doses to about 57.7 µM), for the others: top-dose activity change, negative = inhibition, actives largely listed as inhibitors; Q8TD30; 100,000 tested, 0.25% active; AID 1671188; note: % is set by controls: 0 for no effect and ±100 for the full control effect; nearly all actives have a fitted effect of over 60% in size
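Fluorescence read-out: pyruvate from GPT2 turnover coupled to pyruvate oxidase, HRP and Amplex Red (0.2mM ThPP, 0.2U/mL PO and HRP, 50uM Amplex final). Substrates 250uM a-KG, 2mM L-alanine; enzyme 10ng/uL; 30 min RT.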
FLuc SDR -ATP: stabilizes firefly luciferase without ATP. Purified FLuc-C-HiBiT, Nano-Glo HiBiT luminescence, no ATP. 1,300 tested, 7.8% active. Potency, µM (doses to about 32.7 µM), for inactives: top-dose activation (signal gain), usual class: activators. shares compounds with FLuc inh-1; note: nearly all actives have a fitted effect of over 55% in size
FLuc SDR ATP: stabilizes firefly luciferase with ATP present; Potency, µM (titrated, usually from 32.7 µM), without a hit: at the top dose activation (gain of signal), actives largely listed as activators; 1,300 tested, 8.7% active; purified FLuc-C-HiBiT + ATP, HiBiT complementation luminescence; shares compounds with FLuc inh-1;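 note: signal reports ligand binding via conformational change of the enzyme rather than luciferase catalysis; % of control where 0% means no effect; nearly all actives have a fitted effect of over 55% in size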
FLuc inh-2: inhibitors of firefly luciferase enzymatic activity; shares compounds with FLuc inh-1; purified FLuc-C-HiBiT enzyme, luciferin luminescence; Potency, µM (highest dose often 32.7 µM), for the others: at the top dose activity change, negative = inhibition, actives largely listed as inhibitors; 1,300 tested, 42% active; AID 1963320; note: % is set by controls: 0 for no effect and ±100 for the full control effect; nearly all actives have a fitted effect of over 70% in size
Active calls of the source: *; i = inactive; ? = inconclusive; . = no result given; [ ] = remark or other dose. Unless noted, calls come from the whole dose curve; as a rule, active = well fitted curve in the direction sought with a large enough effect; inconclusive = small, poorly fitted or top-dose-only effect, or another doubt; inactive = no such curve, though single readings can be large; an effect the other way counts as inactive or inconclusive. Potency is the fitted concentration of half-maximal effect.

SMILES	hNpr1 antagonist	HEK cytotox	NIH3T3 tox	FLuc inh-1	GPT2 inhibitor	FLuc SDR -ATP	FLuc SDR ATP	FLuc inh-2
CN(CCC1CCCCO1)C(=O)Cn1ccc2ccccc2c1=O (centres undefined)	2%	-11%	4%	i	i	.	.	.
CCOc1ccc(-n2nc(CO)c(C(=O)NCc3cccc(OC)c3)n2)cc1	.	.	.	.	.	23%	15%	?
Cc1ccc(NC(=O)N2CCC(CCNC(=O)c3ccc(F)cc3)CC2)cc1F	-28%	?	?	10µM*	-13%	21%	13%	?
Cc1ccc(C2=NC3(CCN(C(=O)c4cccc(N(C)C)c4)CC3)ON2)cc1	-17%	-24%	-24%	14µM*	i	21%	?	?
c1ccc(-c2noc(-c3cncnc3Nc3ccc4c(c3)OCCO4)n2)cc1	-6%	4%	-9%	?	-3%	.	.	.
CC(C)c1nc2c(c(-c3ccc(Cl)cc3)n1)CCN(Cc1ccccc1)CC2	.	?	-14%	.	1%	.	.	.
COCc1ncc(CN2CC[C@@H](c3ccc4ccccc4c3)[C@H](O)C2)cn1	-1%	-16%	-28%	i	-4%[11.5 µM]	.	.	.
CSc1cccc(NC(=O)c2ccc3c(c2)N(C)C2CCCN2C3=O)c1 (centres undefined)	-1%	?	-27%	14µM*	4%	13%	?	?
Cc1ccc(C(=O)N2C[C@@H](F)C[C@H]2C(=O)N2CCc3ccccc3C2)s1	2%	-9%	-22%	i	?	.	.	.
CN1CCC(N2CCC(N3C(=O)C4(CCCCC4)C3c3ccncc3)CC2)CC1 (centres undefined)	0%	-1%	-13%	i	-22%	.	.	.
COc1cccc(C(=O)N2C(C(=O)NC3CC3)COC23CCN(C(=O)C2CC2)CC3)c1 (centres undefined)	-1%	-13%	1%	i	i	.	.	.
c1ccc(CN2CCNc3cc(-c4ccncc4)ncc3C2)cc1	2%[70.6 µM]	?	-19%[138 µM]	?	?	.	.	.
CCc1nc2c(c(-c3ccc(O)cc3)n1)CN(Cc1ccc(C(F)(F)F)cc1)CC2	5%	?	?	i	-9%	.	.	.
CCOCC(=O)N1CCC2(CC1)C(OC)CN2c1cccc(F)c1 (centres undefined)	0%	i	i	i	i	.	.	.
CC(=O)N1CCC(Oc2ccc(Cl)cc2C(=O)NCC(C)c2ccccc2)CC1 (centres undefined)	-15%	-28%	-23%	i	i	.	.	.
O=C1Nc2ccc(C(=O)c3ccco3)cc2/C1=C/c1cc(Cl)c(O)c(Cl)c1	.	.	.	.	.	6%	4%	11µM*
CC(=O)c1ccc(NC(=O)N2Cc3[nH]cnc3C[C@H]2c2nc(-c3ccccc3)no2)cc1	-2%[70.6 µM]	0%[172 µM]	-6%[138 µM]	i	i	.	.	.
COc1ccc2c(c1)c(CN1CCCC(c3nc(C(C)C)no3)CCNC(=O)CC1)cn2C(C)C (centres undefined)	-20%	?	?	i	-25%	.	.	.
CCN(Cc1ccco1)C(=O)[C@@H]1CN(c2ncccn2)C[C@H]1COC	-16%	-29%	-8%	i	i	.	.	.
CC(C)c1noc(-c2nc(-c3ccc4c(c3)OCO4)no2)n1	?	?	-24%	3.5µM*	i	16%	17%	7.9µM*
COc1ccc(OCC(=O)Nc2cccc(-c3nc4ccccc4s3)c2C)cc1	.	.	.	.	.	27%	16%	7.9µM*
